# Laboratory results as given in PubChem BioAssay (NCATS).
# Values joined by “and” are separate entries in the source; they are usually repeats but may differ in a detail not shown here. Identical values can stand only once. Records with an inconclusive call do not appear. Where a call stands in place of a potency, no number is given. Active and inactive are the calls of the source. Unless noted, calls come from the whole dose curve; as a rule, active = well fitted curve in the direction sought with a large enough effect; inconclusive = small, poorly fitted or top-dose-only effect, or another doubt; inactive = no such curve, though single readings can be large; an effect the other way counts as inactive or inconclusive.
# Key:
# [1] = target: Cellular tumor antigen p53 (Homo sapiens) (UniProt P04637); test: Primary qHTS for small molecule compounds that upregulate eGFP-tagged delta133p53alpha (in N-terminal) cells. (AID 2060322); details: NCI-H358 eGFP-delta133p53alpha fluorescence, 24 h; activation: hits give high values;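 note: cells pre-induced with doxycycline then dosed without doxycycline; series mostly up to about 56 µM; nearly all actives have a fitted effect of over 75% in size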
# Procedure, shortened: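 NCI-H358 cells pre-induced 24 h with 10 ng/ml doxycycline for eGFP-delta133p53alpha, plated dox-free and exposed 24 h at 37C to titrated compounds. Fixed, Hoechst-stained; gated GFP peak intensity by laser scanning cytometry, normalized to DMSO (0%) and 57.5 uM 5-azacytidine (100%).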
# [2] = target: Cellular tumor antigen p53 (Homo sapiens) (UniProt P04637); test: Primary qHTS for small molecule compounds that upregulate eGFP-tagged delta133p53alpha (in C-terminal) cells. (AID 2060324)
# Procedure, shortened: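 Read-out: gated-cell GFP peak intensity (laser scanning cytometer), plate-normalized with DMSO as 0% activity, after 24 h compound exposure at 37C. Cells were C-terminal eGFP-tagged delta133p53alpha NCI-H358, doxycycline-induced (100 ng/ml, 24 h) before plating.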
# [3] = BET inhibitor-based combinations targeting novel dependencies in MECOM-rearranged (r) AML: SET-2 cell line (AID 2202231); details: SET-2 AML cells viability, CellTiter-Glo luminescence, 48 h; viability: hits give low values, series mostly up to about 46 µM; note: nearly all actives have a fitted effect of over 35% in size
# Procedure, shortened: (§1)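 Viability of cells (500 per well) is scored by luminescent CellTiter-Glo at 48 hr post-dosing. Eleven-point titrations are normalized to DMSO and empty controls and reduced to AUC values.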
# [4] = BET inhibitor-based combinations targeting novel dependencies in MECOM-rearranged (r) AML: OCI-AML3 cell line (AID 2202232); details: Potency: OCI-AML3 viability; note: potency is the fitted concentration of half-maximal effect; nearly all actives have a fitted effect of over 35% in size
# Procedure, shortened: as §1
# [5] = BET inhibitor-based combinations targeting novel dependencies in MECOM-rearranged (r) AML: MV-4-11 cell line (AID 2202233); note: potency is the fitted concentration of half-maximal effect; nearly all actives have a fitted effect of over 45% in size
# Procedure, shortened: (§2)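 Using pin-tool transfer, drugs were added in 11 doses to cells (500/well), incubated 48 hr, and assessed with CellTiter-Glo. Z-AUC is a mean-centring transformation applied separately to each screened line.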
# [6] = BET inhibitor-based combinations targeting novel dependencies in MECOM-rearranged (r) AML: UCSD-AML1 cell line (AID 2202235); note: nearly all actives have a fitted effect of over 40% in size; note: potency is the fitted concentration of half-maximal effect
# Procedure, shortened: as §2
# [7] = BET inhibitor-based combinations targeting novel dependencies in MECOM-rearranged (r) AML: AML-194 cell line (AID 2202237; note: nearly all actives have a fitted effect of over 40% in size; note: potency is the fitted concentration of half-maximal effect)
# Procedure, shortened: as §1
# [8] = BET inhibitor-based combinations targeting novel dependencies in MECOM-rearranged (r) AML: AML-191 cell line (AID 2202236; note: nearly all actives have a fitted effect of over 35% in size; note: potency is the fitted concentration of half-maximal effect)
# Procedure, shortened: as §1
# [9] = target: Aldehyde dehydrogenase, mitochondrial (Homo sapiens) (UniProt P05091); test: qHTS for Inhibitors of the Aldehyde Dehydrogenase Family (ALDH2) Validation screens (AID 2061302; active = well fitted inhibition curve with a large enough effect; title and protocol of this record describe different tests)
# [10] = target: Retinaldehyde dehydrogenase 3 (Homo sapiens) (UniProt P47895); test: qHTS for Inhibitors of the Aldehyde Dehydrogenase Family (ALDH1A3) Validation screen (AID 2061312); note: nearly all actives have a fitted effect of over 45% in size
# Cellular tumor antigen p53 (Homo sapiens), sequence (P04637 whole entry, looked up): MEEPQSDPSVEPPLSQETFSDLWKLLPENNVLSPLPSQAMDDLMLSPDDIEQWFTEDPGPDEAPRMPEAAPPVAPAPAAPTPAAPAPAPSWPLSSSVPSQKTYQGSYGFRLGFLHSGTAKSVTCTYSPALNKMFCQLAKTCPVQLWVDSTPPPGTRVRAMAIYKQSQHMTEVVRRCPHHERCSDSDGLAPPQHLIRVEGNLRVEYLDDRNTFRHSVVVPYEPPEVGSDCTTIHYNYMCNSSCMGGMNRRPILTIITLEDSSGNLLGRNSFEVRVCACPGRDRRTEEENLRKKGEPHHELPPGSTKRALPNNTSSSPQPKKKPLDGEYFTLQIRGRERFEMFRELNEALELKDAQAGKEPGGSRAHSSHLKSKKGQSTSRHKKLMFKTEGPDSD
smiles,measurement,setting,value
CC1=C(/C=C/C(C)=C/C=C/C(C)=C/C(=O)O)C(C)(C)CCC1,activation,[1],11.9% (inactive) and -12.6% (inactive)
same,Potency,[2],inactive
same,viability,[3],106% (inactive)
same,Potency,[4],7.42 µM (active)
same,Potency,[5],0.59 µM (active)
same,Potency,[6],inactive
same,Potency,[7],inactive
O=C(O)CCc1ccc(NCc2cccc(Oc3ccccc3)c2)cc1,viability,[3],117% (inactive)
same,Potency,[8],inactive
same,Potency,[7],inactive
CNCCCC12CCC(c3ccccc31)c1ccccc12,Potency,[4],18.6 µM (active)
same,Potency,[8],23.5 µM (active)
same,Potency,[7],26.3 µM (active)
COc1cc2ncnc(Nc3cccc(Cl)c3)c2cc1OC,Potency,[6],18.6 µM (active)
CCCn1c(=O)[nH]c(=O)c2[nH]cnc21,activation,[1],24.9% (inactive)
same,Potency,[9],inactive
same,Potency,[10],inactive
OCCN1CCN(CCCN2c3ccccc3Sc3ccc(Cl)cc32)CC1,activation,[1],-6.69% (inactive) and -35.6% (inactive)
same,Potency,[9],inactive
same,Potency,[10],inactive
CN(C)C(=O)Oc1ccc[n+](C)c1,activation,[1],-10.7% (inactive) and 11.9% (inactive)
same,Potency,[9],inactive
same,Potency,[10],inactive
C[N+]1(C)CCC(OC(=O)C(c2ccccc2)c2ccccc2)CC1,activation,[1],-16.4% (inactive)
same,Potency,[9],inactive
same,Potency,[10],inactive
CC[C@H]1OC(=O)[C@H](C)[C@@H](O[C@H]2C[C@@](C)(OC)[C@@H](O)[C@H](C)O2)[C@H](C)[C@@H](O[C@@H]2O[C@H](C)C[C@H](NC)[C@H]2O)[C@](C)(O)C[C@@H](C)CN(C)[C@H](C)[C@@H](O)[C@]1(C)O,activation,[1],-4.2% (inactive)
same,Potency,[9],inactive
same,Potency,[10],inactive
COc1cc2nc(N3CCN(C(=O)c4ccco4)CC3)nc(N)c2cc1OC,activation,[1],2.51% (inactive) and 14.7% (inactive) and 81.5% (inactive)
same,Potency,[9],inactive
same,Potency,[10],inactive
